Measured values reported in PubChem BioAssay (EPA / NIEHS).
Several values for one entry are separate records, joined by “and”; a condition that tells them apart may be missing. Identical values can stand only once. Results filed as inconclusive are left out. A structure can be active in one record and inactive in another. Activity calls are given as the source filed them. How the source made its calls, unless noted: active means hit-call score of the fitted dose curve at least 0.9, where 1 is the maximum; inactive means score below 0.9.

Legend:
[1] = biological target: human RAR-related Orphan Receptor gamma (RORg), RORC (gene 6097) (UniProt P51449); experiment: ATG_RORg_TRANS: Attagene TRANS-FACTORIAL HepG2 Assay for human RAR-related Orphan Receptor gamma (RORg) (AID 2283011; active means hit-call score of the fitted dose curve at least 0.9, where 1 is the maximum)
Sequence of human RAR-related Orphan Receptor gamma (RORg), RORC (gene 6097) (P51449 whole entry, looked up, the tested form may be a part): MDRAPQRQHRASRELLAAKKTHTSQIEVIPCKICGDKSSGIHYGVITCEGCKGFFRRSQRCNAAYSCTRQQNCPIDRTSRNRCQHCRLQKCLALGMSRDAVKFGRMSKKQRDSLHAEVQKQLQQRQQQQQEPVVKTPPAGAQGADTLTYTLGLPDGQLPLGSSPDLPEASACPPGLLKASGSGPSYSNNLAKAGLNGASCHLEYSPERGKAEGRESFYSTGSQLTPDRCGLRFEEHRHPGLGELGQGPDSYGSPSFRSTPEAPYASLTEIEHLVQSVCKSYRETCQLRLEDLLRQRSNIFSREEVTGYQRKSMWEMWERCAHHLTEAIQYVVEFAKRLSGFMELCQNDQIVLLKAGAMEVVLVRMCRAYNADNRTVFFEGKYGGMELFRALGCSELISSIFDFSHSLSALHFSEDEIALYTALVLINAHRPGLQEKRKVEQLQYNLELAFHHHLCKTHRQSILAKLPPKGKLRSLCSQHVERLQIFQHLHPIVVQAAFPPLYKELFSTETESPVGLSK
In short: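 Readout: reporter transcript induction (RT-PCR, fluorescent primer extension, capillary electrophoresis) after 24 h compound exposure of transiently transfected HepG2 cells carrying a RORg-Gal4 chimera and GAL4-UAS reporters; DMSO served as baseline, with increasing signal fitted.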

[2] = biological target: Retinoic acid receptor RXR-alpha (Homo sapiens) (UniProt P19793); experiment: ATG_RXRa_TRANS: Attagene TRANS-FACTORIAL HepG2 Assay for human Retinoid X Receptor alpha (RXRa) (AID 2283012; active means hit-call score of the fitted dose curve at least 0.9, where 1 is the maximum)
Sequence of Retinoic acid receptor RXR-alpha (Homo sapiens) (P19793 whole entry, looked up, the tested form may be a part): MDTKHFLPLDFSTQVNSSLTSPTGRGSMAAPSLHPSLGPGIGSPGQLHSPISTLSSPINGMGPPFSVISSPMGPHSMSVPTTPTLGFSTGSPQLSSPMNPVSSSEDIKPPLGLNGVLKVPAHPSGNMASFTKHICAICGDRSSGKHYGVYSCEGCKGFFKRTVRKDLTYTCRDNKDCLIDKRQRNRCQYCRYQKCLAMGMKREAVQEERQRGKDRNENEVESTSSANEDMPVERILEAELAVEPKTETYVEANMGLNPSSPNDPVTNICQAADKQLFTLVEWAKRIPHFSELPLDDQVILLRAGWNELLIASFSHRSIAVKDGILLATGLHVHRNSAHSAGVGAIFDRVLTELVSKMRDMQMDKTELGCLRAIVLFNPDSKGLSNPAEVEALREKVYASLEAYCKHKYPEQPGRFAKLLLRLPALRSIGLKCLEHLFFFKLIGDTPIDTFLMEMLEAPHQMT
In short: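 HepG2 cells transiently transfected with multiplexed GAL4-UAS reporter units and chimeric NR-GAL4 fusions, dosed 24 h. Reporter mRNA measured by RT-PCR, FAM labelling, HpaI digestion and capillary electrophoresis; gain-of-signal fitted relative to DMSO baseline.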

[3] = biological target: human Retinoid X Receptor beta (RXRb), RXRB (gene 6257) (UniProt P28702); experiment: ATG_RXRb_TRANS: Attagene TRANS-FACTORIAL HepG2 Assay for human Retinoid X Receptor beta (RXRb) (AID 2283013; active means hit-call score of the fitted dose curve at least 0.9, where 1 is the maximum)
Sequence of human Retinoid X Receptor beta (RXRb), RXRB (gene 6257) (P28702 whole entry, looked up, the tested form may be a part): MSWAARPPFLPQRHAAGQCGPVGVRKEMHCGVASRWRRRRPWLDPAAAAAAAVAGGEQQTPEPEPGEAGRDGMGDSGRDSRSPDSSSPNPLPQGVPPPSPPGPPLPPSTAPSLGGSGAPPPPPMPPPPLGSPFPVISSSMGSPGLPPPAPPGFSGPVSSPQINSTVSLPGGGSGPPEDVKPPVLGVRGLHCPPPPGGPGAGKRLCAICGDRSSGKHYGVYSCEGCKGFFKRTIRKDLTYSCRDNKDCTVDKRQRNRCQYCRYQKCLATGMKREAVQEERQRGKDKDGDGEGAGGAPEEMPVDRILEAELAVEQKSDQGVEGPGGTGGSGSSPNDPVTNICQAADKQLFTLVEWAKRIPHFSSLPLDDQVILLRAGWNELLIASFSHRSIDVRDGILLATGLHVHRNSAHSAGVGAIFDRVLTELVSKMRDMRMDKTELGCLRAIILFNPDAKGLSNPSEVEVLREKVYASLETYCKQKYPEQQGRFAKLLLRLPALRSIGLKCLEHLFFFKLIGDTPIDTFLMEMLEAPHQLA
In short: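 HepG2 cells transiently transfected with multiplexed reporter units driven by GAL4-UAS and exogenous chimeric NR-Gal4 proteins; treated 24 h. Reporter mRNA measured by RT-PCR, 6-FAM labelling and capillary electrophoresis; gain-of-signal fitted versus DMSO baseline.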

[4] = read-out: E-selectin (Homo sapiens) (UniProt P16581); experiment: BSK_3C_Eselectin: BioMAP Diversity Plus: 3C Assay for Eselectin Biomarker Activity (AID 2283015); settings: primary human endothelial cells (HUVEC); actives raise or lower the signal
In short: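 Primary human umbilical vein endothelial cells (3C system) were dosed with chemical and cell-surface E-selectin measured by ELISA 24 h later. Bidirectional curve fitting used DMSO as negative control and baseline.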

[5] = read-out: Interleukin-1 alpha (IL1a), IL1A (gene 3552); experiment: BSK_BE3C_IL1a: BioMAP Diversity Plus: BE3C Assay for Interleukin-1 alpha (IL1a) Biomarker Activity (AID 2283016); settings: primary human bronchial epithelial cells; actives raise or lower the signal
In short: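 Human primary bronchial epithelial cells (BE3C system) were dosed with compound and IL-1a measured by ELISA 24 h later. Activity was fitted bidirectionally against DMSO baseline; cytotoxicity was tracked in parallel cultures by SRB total-protein staining.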

[6] = read-out: Monocyte Chemoattractant Protein-1 (MCP1), CCL2 (gene 6347); experiment: BSK_3C_MCP1: BioMAP Diversity Plus: 3C Assay for Monocyte Chemoattractant Protein-1 (MCP1) Biomarker Activity (AID 2283017); settings: primary human endothelial cells (HUVEC); actives raise or lower the signal
In short: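 Primary human umbilical vein endothelial cells (3C system) were exposed to test chemical for 24 h, after which MCP-1 was quantified by ELISA. Activity was fitted bidirectionally against DMSO as negative control and baseline.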

[7] = read-out: Monocyte Chemoattractant Protein-1 (MCP1), CCL2 (gene 6347); experiment: BSK_4H_MCP1: BioMAP Diversity Plus: 4H Assay for Monocyte Chemoattractant Protein-1 (MCP1) Biomarker Activity (AID 2283018); settings: primary human endothelial cells (HUVEC); actives raise or lower the signal
In short: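 Human umbilical vein endothelial cells (4H system) dosed with chemical; MCP-1 measured by ELISA 24 h after dosing. Bidirectional curve fitting against DMSO negative control as baseline; parallel SRB total-protein staining tracks overt cytotoxicity.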

[8] = read-out: Human Leukocyte Antigen - DR isotype (HLADR), HLA-DRA (gene 3122); experiment: BSK_3C_HLADR: BioMAP Diversity Plus: 3C Assay for Human Leukocyte Antigen - DR isotype (HLADR) Biomarker Activity (AID 2283019); settings: primary human endothelial cells (HUVEC); actives raise or lower the signal
In short: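 Primary human umbilical vein endothelial cells (3C system) were dosed with compound and cell-surface HLA-DR was quantified by ELISA at 24 h. Activity was fitted bidirectionally against DMSO as negative control and baseline.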

[9] = read-out: Interleukin-8 (IL8), CXCL8 (gene 3576); experiment: BSK_3C_IL8: BioMAP Diversity Plus: 3C Assay for Interleukin-8 (IL8) Biomarker Activity (AID 2283020); settings: primary human endothelial cells (HUVEC); actives raise or lower the signal
In short: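 Primary human umbilical vein endothelial cells (3C system) were exposed to test chemical for 24 h, then IL-8 was quantified by ELISA. Responses were fitted bidirectionally against DMSO vehicle as baseline.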

[10] = read-out: Monokine induced gamma interferon (MIG), CXCL9 (gene 4283); experiment: BSK_3C_MIG: BioMAP Diversity Plus: 3C Assay for Monokine induced gamma interferon (MIG) Biomarker Activity (AID 2283021); settings: primary human endothelial cells (HUVEC); actives raise or lower the signal
In short: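 Primary human umbilical vein endothelial cells in the 3C system were exposed to chemical for 24 h, after which MIG was quantified by ELISA. Activity was fitted bidirectionally against DMSO as negative control and baseline.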

[11] = biological target: human Vitamin D Receptor (VDR), VDR (gene 7421) (UniProt P11473); experiment: ATG_VDR_TRANS: Attagene TRANS-FACTORIAL HepG2 Assay for human Vitamin D Receptor (VDR) (AID 2283022; active means hit-call score of the fitted dose curve at least 0.9, where 1 is the maximum)
Sequence of human Vitamin D Receptor (VDR), VDR (gene 7421) (P11473 whole entry, looked up, the tested form may be a part): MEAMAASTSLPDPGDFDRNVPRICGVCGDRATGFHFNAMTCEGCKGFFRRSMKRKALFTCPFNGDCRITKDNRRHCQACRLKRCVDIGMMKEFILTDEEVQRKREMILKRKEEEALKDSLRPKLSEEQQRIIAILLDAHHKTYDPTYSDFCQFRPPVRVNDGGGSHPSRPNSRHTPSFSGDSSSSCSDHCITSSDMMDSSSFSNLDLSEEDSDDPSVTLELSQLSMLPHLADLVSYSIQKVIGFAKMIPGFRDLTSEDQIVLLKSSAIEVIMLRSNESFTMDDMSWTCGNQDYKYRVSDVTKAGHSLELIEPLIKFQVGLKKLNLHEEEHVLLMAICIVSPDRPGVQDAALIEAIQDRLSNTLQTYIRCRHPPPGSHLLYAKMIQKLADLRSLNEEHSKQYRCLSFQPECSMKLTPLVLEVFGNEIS
In short: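 HepG2 cells were transiently transfected with multiple GAL4-UAS reporter units, so signal reflects exogenous chimeric receptor-Gal4 activity. After 24 h compound exposure, reporter mRNA was measured by RT-PCR, fluorescent labelling and capillary electrophoresis, fitted for gain of signal versus DMSO.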

[12] = BSK_3C_SRB: Viability Assessment in the BioMAP Diversity Plus: 3C Assay (AID 2283023); settings: primary human endothelial cells (HUVEC);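 further: fitted both ways against DMSO so a hit may be signal rise or drop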
In short: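 Primary human umbilical vein endothelial cells in the 3C system were read 24 h after compound dosing. Total protein was stained with 0.1% sulforhodamine B after 10% TCA fixation and read at 560 nm, with bidirectional fitting against DMSO as baseline.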

[13] = read-out: Matrix Metallopeptidase 1 (MMP1), MMP1 (gene 4312); experiment: BSK_BE3C_MMP1: BioMAP Diversity Plus: BE3C Assay for Matrix Metallopeptidase 1 (MMP1) Biomarker Activity (AID 2283024); settings: primary human bronchial epithelial cells; actives raise or lower the signal
In short: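 Primary human bronchial epithelial cells were dosed with test chemicals, and MMP1 levels were measured by ELISA 24 h later. Data were fitted bidirectionally against DMSO as the negative control and activity baseline.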

[14] = BSK_3C_Vis: BioMAP Diversity Plus: 3C Assay for Morphology Visualization (AID 2283025); settings: primary human endothelial cells (HUVEC);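 further: fitted both ways so gain or loss versus DMSO counts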
In short: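 Human umbilical vein endothelial cells in the 3C system were imaged by light microscopy 24 h after chemical dosing to record cell morphology. Activity was fitted bidirectionally against DMSO as negative control and baseline; the endpoint serves as a background control.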

[15] = read-out: Pselectin, SELP (gene 6403); experiment: BSK_4H_Pselectin: BioMAP Diversity Plus: 4H Assay for Pselectin Biomarker Activity (AID 2283026); settings: primary human endothelial cells (HUVEC); actives raise or lower the signal
In short: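 Primary human umbilical vein endothelial cells were exposed to test chemical for 24 h, then cell-surface P-selectin was quantified by ELISA. Activity was fitted bidirectionally against DMSO as negative control and baseline.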

[16] = BSK_4H_SRB: Viability Assessment in the BioMAP Diversity Plus: 4H Assay (AID 2283027); settings: primary human endothelial cells (HUVEC);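 further: cells exposed to compound for 24 h before staining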;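 on AC50: curves fitted both ways versus DMSO so AC50 may be loss or gain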
In short: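 Absorbance at 560 nm of SRB-stained total protein served as the viability read-out in confluent primary human umbilical vein endothelium 24 h after chemical treatment. Curves were fitted bidirectionally against DMSO as negative control.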

[17] = BSK_BE3C_SRB: Viability Assessment in the BioMAP Diversity Plus: BE3C Assay (AID 2283028); settings: primary human bronchial epithelial cells;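 on AC50: fitted both ways so AC50 may mark signal gain or loss versus DMSO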
In short: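 Human primary bronchial epithelial cells were exposed to test chemicals for 24 h. Total protein in parallel cultures was then measured by staining with 0.1% sulforhodamine B after 10% TCA fixation, with absorbance read at 560 nm. Activity was fitted bidirectionally against DMSO.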

[18] = read-out: Thrombomodulin, THBD (gene 7056); experiment: BSK_3C_Thrombomodulin: BioMAP Diversity Plus: 3C Assay for Thrombomodulin Biomarker Activity (AID 2283029); settings: primary human endothelial cells (HUVEC); actives raise or lower the signal
In short: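 Primary human umbilical vein endothelial cells (3C system) were exposed to chemical for 24 h, then thrombomodulin levels were measured by ELISA. Activity was fitted bidirectionally against the DMSO negative control as baseline.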

[19] = read-out: Urokinase-type plasminogen activator receptor (uPAR), PLAUR (gene 5329); experiment: BSK_4H_uPAR: BioMAP Diversity Plus: 4H Assay for Urokinase-type plasminogen activator receptor (uPAR) Biomarker Activity (AID 2283030); settings: primary human endothelial cells (HUVEC); actives raise or lower the signal
In short: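 Primary human umbilical vein endothelial cells were exposed to chemical for 24 h before cell-surface uPAR was quantified by ELISA. Activity was fitted bidirectionally against the DMSO negative control baseline.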

[20] = biological target: human Thyroid Receptor alpha (THRa1), THRA (gene 7067) (UniProt P10827); experiment: ATG_THRa1_TRANS: Attagene TRANS-FACTORIAL HepG2 Assay for human Thyroid Receptor alpha (THRa1) (AID 2283014; active means hit-call score of the fitted dose curve at least 0.9, where 1 is the maximum)
Sequence of human Thyroid Receptor alpha (THRa1), THRA (gene 7067) (P10827 whole entry, looked up, the tested form may be a part): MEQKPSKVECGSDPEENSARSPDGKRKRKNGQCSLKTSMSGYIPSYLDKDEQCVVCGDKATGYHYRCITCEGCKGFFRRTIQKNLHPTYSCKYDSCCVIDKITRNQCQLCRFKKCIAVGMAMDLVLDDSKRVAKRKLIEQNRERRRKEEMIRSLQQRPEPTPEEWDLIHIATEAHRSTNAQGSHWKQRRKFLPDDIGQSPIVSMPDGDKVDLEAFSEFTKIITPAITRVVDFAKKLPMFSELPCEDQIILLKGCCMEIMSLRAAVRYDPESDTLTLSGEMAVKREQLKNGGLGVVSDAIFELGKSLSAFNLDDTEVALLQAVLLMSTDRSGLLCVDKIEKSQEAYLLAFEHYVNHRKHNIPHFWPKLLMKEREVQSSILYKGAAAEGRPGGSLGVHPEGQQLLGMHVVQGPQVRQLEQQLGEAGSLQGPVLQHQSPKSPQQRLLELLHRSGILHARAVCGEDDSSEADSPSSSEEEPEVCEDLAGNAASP
In short: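 HepG2 cells transiently transfected with multiplexed GAL4-UAS reporter units for exogenous chimeric THRa1-Gal4; reporter mRNA measured 24 h after dosing by RT-PCR, 6-FAM labelling, HpaI digestion and capillary electrophoresis. Gain-of-signal fitted versus DMSO baseline.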

Measured: AC50

Sequence of E-selectin (Homo sapiens) (P16581 whole entry, looked up): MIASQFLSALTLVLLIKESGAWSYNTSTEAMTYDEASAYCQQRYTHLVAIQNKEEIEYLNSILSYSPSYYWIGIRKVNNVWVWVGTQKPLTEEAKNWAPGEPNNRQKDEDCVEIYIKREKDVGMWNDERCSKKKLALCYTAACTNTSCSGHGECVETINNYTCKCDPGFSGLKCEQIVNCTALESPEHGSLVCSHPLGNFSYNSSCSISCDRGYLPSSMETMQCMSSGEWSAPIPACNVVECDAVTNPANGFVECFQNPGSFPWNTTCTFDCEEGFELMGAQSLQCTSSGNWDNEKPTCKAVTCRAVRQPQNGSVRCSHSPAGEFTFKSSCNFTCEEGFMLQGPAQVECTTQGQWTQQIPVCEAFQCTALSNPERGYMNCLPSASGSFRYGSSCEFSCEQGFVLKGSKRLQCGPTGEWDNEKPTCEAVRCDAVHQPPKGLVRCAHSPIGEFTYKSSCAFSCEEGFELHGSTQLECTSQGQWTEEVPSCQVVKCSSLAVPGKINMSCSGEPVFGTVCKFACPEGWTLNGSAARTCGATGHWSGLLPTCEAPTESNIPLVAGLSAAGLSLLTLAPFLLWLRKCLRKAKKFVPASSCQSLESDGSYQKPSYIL

COC(=O)C(C)Oc1ccc(Oc2ccc(Cl)cc2Cl)cc1 (configuration not stated)
inactive: [1] | [2] | [3] | [4] | [5] | [6] | [7] | [8] | [9] | [10] | [11] | [12] | [13] | [14] | [15] | [16] | [17] | [18] | [19]
active: [6] 25.4 µM | [8] 13.8 µM | [12] 14 µM and 20 µM | [14] 39 µM

Oc1ccccc1-c1ccccc1
inactive: [1] | [2] | [20] | [4] | [5] | [6] | [7] | [8] | [9] | [10] | [11] | [12] | [13] | [14] | [15] | [16] | [17] | [18] | [19]
active: [3] 56.3 µM and 26.8 µM

N#Cc1nn(-c2c(Cl)cc(C(F)(F)F)cc2Cl)c(N)c1S(=O)C(F)(F)F (configuration not stated)
active: [20] 48.7 µM | [4] 20 µM | [6] 30.5 µM | [7] 23.1 µM | [8] 14 µM | [9] 27.8 µM | [12] 32.8 µM | [14] 37.5 µM | [15] 20 µM | [16] 33.5 µM | [17] 18 µM | [19] 23.2 µM
inactive: [1] | [2] | [3] | [5] | [10] | [11] | [13] | [18]

CCOP(=S)(OCC)SCn1c(=O)oc2cc(Cl)ccc21
active: [12] 30.2 µM | [14] 39 µM | [15] 29.6 µM
inactive: [1] | [2] | [3] | [20] | [4] | [5] | [6] | [7] | [8] | [9] | [10] | [13] | [16] | [17] | [18] | [19]

COc1cnc(OC)n2nc(NS(=O)(=O)c3c(OCC(F)F)cccc3C(F)(F)F)nc12
active: [9] 0.016 µM
inactive: [1] | [2] | [3] | [20] | [4] | [5] | [6] | [7] | [8] | [9] | [10] | [12] | [13] | [14] | [15] | [16] | [17] | [18] | [19]
